L3MBTL1 block – qHTS Assay for the Inhibitors of L3MBTL1; Potency, µM (top dose mostly 57.1 µM), usual class: inhibitors; Lethal(3)malignant brain tumor-like protein 1 (Homo sapiens), Q9Y468; AID 485360, 2010; AlphaScreen L3MBTL1–H3K9me1 peptide binding; 0.66% of 230,000 active; note: nearly all actives have a fitted effect of over 60% in size
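L3MBTL1 (50 nM) pre-complexed 30 min with biotinylated H3(1-15)K9me1 peptide (75 nM), then compounds added for 30 min at room temperature; AlphaScreen streptavidin donor/nickel chelate acceptor beads (10 ug/mL final) read after 30 min dark incubation.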
WRN helicase inh – qHTS for Inhibitors of WRN Helicase; 0.46% of 360,000 active; AID 651768, 2012; WRN helicase unwinding, fluorescent forked duplex, kinetic; Bifunctional 3'-5' exonuclease/ATP-dependent helicase WRN (Homo sapiens), Q14191; Potency, µM (titrated, usually from 114 µM), usual class: inhibitors; note: nearly all actives have a fitted effect of over 55% in size
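Primary qHTS, 1536-well format. 20 nM WRN + compound, 15 min RT; start with 100 nM forked fluorophore/quencher duplex, 2 mM ATP (final); kinetic read ex 525/em 598 nm.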
RECQ1 inh-1 – qHTS Assay for Inhibitors of RecQ-Like Dna Helicase 1 (RECQ1). RECQ1 DNA unwinding, red fluorescence kinetic read. Potency, µM (titrated, usually from 57.3 µM), actives largely listed as inhibitors. AID 2549, 2010. 0.54% of 240,000 active. ATP-dependent DNA helicase Q1 (Homo sapiens), P46063; note: nearly all actives have a fitted effect of over 30% in size
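RECQ1T1 50 nM; forked duplex (20 bp + 30-nt ss tails) 200 nM, ATP 2 mM final; pH 8.0, 2 mM MgCl2, 2.5 ug/ml poly(dI-dC); 15 min compound preincubation; discontinuous kinetic read over 2 h at RT.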
BLM inh – qHTS Assay for Inhibitors of Bloom's syndrome helicase (BLM) | Potency, µM (highest dose often 56.1 µM), most hits filed as inhibitors | 0.2% of 350,000 active | recombinant BLM DNA unwinding, fluorescence dequenching | AID 2528, 2010; note: nearly all actives have a fitted effect of over 35% in size
FEN1 inh – qHTS Assay for the Inhibitors of Human Flap endonuclease 1 (FEN1). Potency, µM (top dose mostly 114 µM), actives largely listed as inhibitors. P39748. 0.35% of 390,000 active. Recombinant FEN1 flap cleavage, fluorescence, 15 min; note: nearly all actives have a fitted effect of over 65% in size
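In this screen, 50 nM flap DNA substrate was added to 10 nM FEN1 pretreated with compound for 15 min at room temperature; cleavage was followed with reads at 0 and 15 min, and Hill fitting gave concentration–response parameters.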
RECQ1 conf – Confirmation qHTS Assay for Inhibitors of RecQ-Like Dna Helicase 1 (RECQ1). shares compounds with RECQ1 inh-1. RECQ1 helicase DNA unwinding, fluorescence. Potency, µM (top dose mostly 229 µM), actives largely listed as inhibitors. 28% of 610 active. AID 2708, 2010; note: nearly all actives have a fitted effect of over 45% in size
RECQ1 ADP FP – Counterscreen for RECQ1 Inhibitors: ADP Fluorescence Polarization Displacement Assay. ADP fluorescence polarization displacement counterscreen. Potency, µM (doses to about 228 µM), usual class: inhibitors. 27% of 530 active. shares compounds with RECQ1 inh-1; note: nearly all actives have a fitted effect of over 45% in size
RECQ1 inh-2 – Confirmation qHTS Assay for Inhibitors of RecQ-Like Dna Helicase 1 (RECQ1) - Round 2 Cherry Picks | 15% of 1,100 active | recombinant RECQ1 DNA unwinding, red fluorescence | Potency, µM (titrated, usually from 119 µM), most hits filed as inhibitors | shares compounds with RECQ1 inh-1 | AID 504841, 2011; note: nearly all actives have a fitted effect of over 50% in size
A number is an active result. Compounds with a hit are over-represented: about 0.99% of the library has one in this group of screens. Calls come from the whole dose curve; as a rule, active = well fitted curve in the direction sought with a large enough effect; inconclusive = small, poorly fitted or top-dose-only effect, or another doubt; inactive = no such curve, though single readings can be large; an effect the other way counts as inactive or inconclusive.

For Cc1cc(/C=C(/C#N)c2nc3ccccc3[nH]2)c(C)n1-c1ccccc1C(=O)O the results were WRN helicase inh inconclusive, RECQ1 inh-1 inactive, BLM inh inactive and FEN1 inh inactive.
Cc1cc(N/N=C(/CCC(=O)O)C(=O)O)nc2ccccc12 was read as L3MBTL1 block inactive, WRN helicase inh inactive, RECQ1 inh-1 inactive, BLM inh inactive, FEN1 inh inactive, RECQ1 conf inactive and RECQ1 ADP FP inactive.
`Cc1cc(C)c2nc(-c3ccccn3)cc(C(=O)Nc3ccc(S(=O)(=O)Nc4cc(C)on4)cc3)c2c1` gave L3MBTL1 block inactive, WRN helicase inh 56.2µM, RECQ1 inh-1 25.1µM, BLM inh inconclusive, FEN1 inh inconclusive and RECQ1 inh-2 inconclusive.
For OCC[C@@H]1C[C@H](O)[C@@H](O)[C@@]2(OCc3cc(Cl)ccc32)O1 the results were WRN helicase inh inactive.
For O=C(Cc1ccc(Cl)cc1)N/N=C/c1ccccc1 the results were L3MBTL1 block inactive, WRN helicase inh inactive, RECQ1 inh-1 inactive, BLM inh inactive and FEN1 inh inactive.
`C=C1c2cccc(OC)c2O[C@H](C(=O)OCC)[C@@H]1CC(CC)CCCC` (some centres undefined) gave L3MBTL1 block inactive, WRN helicase inh inactive, RECQ1 inh-1 inactive, BLM inh inactive and FEN1 inh inactive.
Screening O=C(O)c1c(Cl)c(Cl)c(Cl)c(Cl)c1-c1c2cc(I)c(=O)c(I)c-2oc2c(I)c(O)c(I)cc12 returned RECQ1 inh-1 14µM, BLM inh 14µM, RECQ1 conf 45µM and RECQ1 ADP FP 0.89µM.
Cc1ccc(S(=O)(=O)CCC(=O)NCc2ccco2)cc1 was read as WRN helicase inh inactive, RECQ1 inh-1 inactive, BLM inh inactive and FEN1 inh inactive.
Cn1c(=S)[nH]c2cccnc21 was read as WRN helicase inh inactive, RECQ1 inh-1 inactive, BLM inh inactive and FEN1 inh inactive.
`CC(=O)c1cccc(NC(=O)Cn2cc3c(n2)CCCC3)c1` gave WRN helicase inh inactive, RECQ1 inh-1 inactive, BLM inh inactive and FEN1 inh inactive.
Screening CC(=O)c1ccc(NC(=O)COC(=O)c2ccccc2N=Nc2ccc(N(C)C)cc2)cc1 returned L3MBTL1 block inconclusive, WRN helicase inh inactive, RECQ1 inh-1 inactive, BLM inh inactive and FEN1 inh inactive.
CC1CCCCC1NC(=S)NC(=O)c1ccccc1Br (centres undefined) was read as L3MBTL1 block inactive, WRN helicase inh inactive, RECQ1 inh-1 39.8µM, BLM inh inactive, FEN1 inh inactive and RECQ1 inh-2 inactive.
For CCOc1ccc(NC(=O)c2ccccc2NC(=O)CN(C)CC(=O)Nc2ccc(C)cc2)cc1 the results were L3MBTL1 block inactive, WRN helicase inh inactive, RECQ1 inh-1 inconclusive, BLM inh inactive, FEN1 inh inactive and RECQ1 inh-2 inactive.
Screening COC1OC(COC(=O)c2ccccc2)C(OC(=O)c2ccccc2)C1OC(=O)c1ccccc1 (centres undefined) returned WRN helicase inh inactive, BLM inh inactive and FEN1 inh inactive.
Cc1nc(N2N=C(c3ccc(Cl)cc3)CC2c2ccco2)sc1C(=O)N(C)C (centres undefined) was read as L3MBTL1 block inactive, WRN helicase inh inactive, RECQ1 inh-1 inactive, BLM inh inactive and FEN1 inh inactive.
`CC1(C(=O)O)NCCc2cc(O)c(O)cc21` (centres undefined) gave RECQ1 inh-1 6.31µM, RECQ1 conf inconclusive and RECQ1 ADP FP 3.16µM.
`O=C(NC1=C(Nc2ccc(Cl)cc2)C(=O)c2ccccc2C1=O)c1ccccc1` gave L3MBTL1 block inactive, WRN helicase inh inactive, RECQ1 inh-1 inactive, BLM inh inactive and FEN1 inh inactive.
C=CCNC(=O)c1cc2c(=O)c3ccccc3oc2nc1C was read as L3MBTL1 block inactive, WRN helicase inh inactive, RECQ1 inh-1 28.2µM, BLM inh inactive, FEN1 inh inactive and RECQ1 inh-2 inactive.
For O=C(c1cc(C(=O)c2ccco2)cc(C(=O)c2ccco2)c1)c1ccco1 the results were L3MBTL1 block inactive, WRN helicase inh inactive, RECQ1 inh-1 35.5µM, BLM inh inactive, FEN1 inh inactive and RECQ1 inh-2 inactive.
Nc1c(S(=O)(=O)O)cc(Nc2ccc(Cl)cc2)c2c1C(=O)c1ccccc1C2=O was read as RECQ1 inh-1 32µM, BLM inh inconclusive and RECQ1 inh-2 50µM.
For COc1ccc(-c2csc(NC(=O)c3ccc(S(=O)(=O)N4CCc5ccccc5C4)cc3)n2)c(OC)c1 the results were L3MBTL1 block inactive, WRN helicase inh inactive, RECQ1 inh-1 inactive, BLM inh inactive, FEN1 inh inactive, RECQ1 conf inactive and RECQ1 ADP FP inactive.
Screening CC(=O)c1sc(-c2ccc(F)cc2)cc1NS(=O)(=O)c1ccccc1 returned L3MBTL1 block inactive, WRN helicase inh inactive, RECQ1 inh-1 inactive, BLM inh inactive and FEN1 inh inactive.
For Cc1cc(C(=O)CSc2nnc(-c3ccccc3)n2-c2ccccc2)c(C)n1-c1ncn[nH]1 the results were L3MBTL1 block inactive, WRN helicase inh inconclusive, RECQ1 inh-1 35.5µM, BLM inh inactive, FEN1 inh inactive and RECQ1 inh-2 inconclusive.
Screening Cc1nc2cnc(N3CCOCC3)nc2n(Cc2ccc(F)cc2)c1=O returned RECQ1 inh-1 0.631µM, BLM inh inactive and RECQ1 inh-2 inactive.
For NC(=O)c1sc2nc(-c3ccco3)ccc2c1N the results were L3MBTL1 block inactive, WRN helicase inh inconclusive, RECQ1 inh-1 11.2µM, BLM inh inactive, FEN1 inh inconclusive and RECQ1 inh-2 inactive.
NC1=NC(=O)/C(=C/c2cccc(F)c2)S1 was read as WRN helicase inh inactive, BLM inh inactive and FEN1 inh inactive.
Nc1cc2c(cc1[N+](=O)[O-])OCCO2 was read as L3MBTL1 block inactive, WRN helicase inh inactive, RECQ1 inh-1 inactive, BLM inh inactive and FEN1 inh inactive.

Source: PubChem BioAssay (National Center for Advancing Translational Sciences (NCATS))
